Values joined by “and” are separate entries in the source; they are usually repeats but may differ in a detail not shown here. Equal values may be shown once. Inconclusive results are not listed. Where a call stands in place of a potency, no number is given. Some compounds were tested as several samples or in several runs, with calls that do not always agree. Active and inactive are the calls of the source. Unless noted, calls follow the shape of the dose curve; as a rule, active = well fitted curve in the direction sought with a large enough effect in the repeat runs; inconclusive = weak or mixed curves; inactive = no such curve, though single readings can be large; an effect the other way counts as inactive or inconclusive.
Tests used:
[1] = qHTS assay to identify small molecule agonists of the farnesoid-X-receptor (FXR) signaling pathway - cell viability counter screen (AID 743218); also: nearly all actives have a fitted effect of over 45% in size; also: potency is read from the fitted curve at half-maximal effect
Procedure, shortened: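 Luminescence from CellTiter-Glo, read after 30 min at RT, reports viability of GeneBLAzer FXR-UAS-bla HEK 293T cells treated 16 h with compounds in the wells used for the beta-lactamase reporter.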

[2] = qHTS assay to identify small molecule antagonists of the farnesoid-X-receptor (FXR) signaling pathway - cell viability counter screen (AID 743221; active = well fitted cell-killing curve with a large enough effect in the repeat runs, not every such curve was filed as active; also: nearly all actives have a fitted effect of over 50% in size; also: potency is read from the fitted curve at half-maximal effect)
Procedure, shortened: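 Multiplexed counter screen: viability of FXR-bla HEK 293T cells under agonist stimulation by chenodeoxycholic acid (50 uM, final) and test compound for 16 h at 37 C, measured by CellTiter-Glo luminescence in the reporter wells.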

[3] = qHTS assay to identify small molecule agonists of the vitamin D receptor (VDR) signaling pathway - cell viability counter screen (AID 743224); also: nearly all actives have a fitted effect of over 50% in size; also: potency is read from the fitted curve at half-maximal effect
Procedure, shortened: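 Cytotoxicity counter screen: VDR-bla cells, 16 h compound exposure at 37C, 5% CO2; CellTiter-Glo luminescence, 30 min RT, same wells as bla read.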

[4] = qHTS assay to identify small molecule antagonists of the peroxisome proliferator-activated receptor delta (PPARd) signaling pathway - cell viability counter screen (AID 743213); also: nearly all actives have a fitted effect of over 50% in size
Procedure, shortened: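 HEK293H PPARd UAS-bla cells, 5 h pre-incubation, compound + L165041 300 nM final, 17 h 37 C; B/G FRET substrate 2 h RT; then CellTiter-Glo 30 min RT, luminescence.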

[5] = target: Vitamin D3 receptor (Homo sapiens) (UniProt P11473); experiment: qHTS assay to identify small molecule agonists of the vitamin D receptor (VDR) signaling pathway (AID 743222; calls by dose curve)
Vitamin D3 receptor (Homo sapiens), sequence (P11473 whole entry, looked up): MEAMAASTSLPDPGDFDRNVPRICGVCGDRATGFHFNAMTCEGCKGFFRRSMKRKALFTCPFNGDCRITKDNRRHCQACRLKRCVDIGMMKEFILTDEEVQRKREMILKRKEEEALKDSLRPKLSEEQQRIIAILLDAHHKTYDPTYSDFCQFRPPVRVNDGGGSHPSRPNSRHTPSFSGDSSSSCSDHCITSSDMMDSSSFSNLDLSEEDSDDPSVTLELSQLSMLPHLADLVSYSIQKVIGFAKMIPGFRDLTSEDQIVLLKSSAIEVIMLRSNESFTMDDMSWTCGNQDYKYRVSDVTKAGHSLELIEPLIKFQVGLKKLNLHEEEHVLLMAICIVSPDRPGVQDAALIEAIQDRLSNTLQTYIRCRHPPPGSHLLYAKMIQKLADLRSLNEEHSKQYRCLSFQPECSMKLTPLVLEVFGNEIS
Procedure, shortened: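 Beta-lactamase reporter readout (LiveBLAzer B/G FRET, 2 h RT) in VDR-bla cells after 16 h compound treatment at 37C, 5% CO2; cells pre-incubated 4 h before pin transfer of DMSO solutions.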

[6] = target: Vitamin D3 receptor (Homo sapiens) (UniProt P11473); experiment: qHTS assay to identify small molecule antagonists of the vitamin D receptor (VDR) signaling pathway (AID 743223; active = well fitted inhibition curve with a large enough effect in the signal ratio in the repeat runs, not every such curve was filed as active; the % refers to the signal ratio; also: potency is read from the fitted curve at half-maximal effect)
Procedure, shortened: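 Cells carrying a VDR-driven beta-lactamase reporter (VDR-bla) were co-treated with compound and 3 nM final 1alpha,25-dihydroxyvitamin D3 for 16 h at 37C; reporter activity was measured as FRET substrate fluorescence after 2 h at room temperature.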

[7] = target: Bile acid receptor (Homo sapiens) (UniProt Q96RI1); experiment: qHTS assay to identify small molecule antagonists of the farnesoid-X-receptor (FXR) signaling pathway (AID 743217; active = well fitted inhibition curve with a large enough effect in the signal ratio in the repeat runs, not every such curve was filed as active; the % refers to the signal ratio; also: potency is read from the fitted curve at half-maximal effect)
Bile acid receptor (Homo sapiens), sequence (Q96RI1 whole entry, looked up): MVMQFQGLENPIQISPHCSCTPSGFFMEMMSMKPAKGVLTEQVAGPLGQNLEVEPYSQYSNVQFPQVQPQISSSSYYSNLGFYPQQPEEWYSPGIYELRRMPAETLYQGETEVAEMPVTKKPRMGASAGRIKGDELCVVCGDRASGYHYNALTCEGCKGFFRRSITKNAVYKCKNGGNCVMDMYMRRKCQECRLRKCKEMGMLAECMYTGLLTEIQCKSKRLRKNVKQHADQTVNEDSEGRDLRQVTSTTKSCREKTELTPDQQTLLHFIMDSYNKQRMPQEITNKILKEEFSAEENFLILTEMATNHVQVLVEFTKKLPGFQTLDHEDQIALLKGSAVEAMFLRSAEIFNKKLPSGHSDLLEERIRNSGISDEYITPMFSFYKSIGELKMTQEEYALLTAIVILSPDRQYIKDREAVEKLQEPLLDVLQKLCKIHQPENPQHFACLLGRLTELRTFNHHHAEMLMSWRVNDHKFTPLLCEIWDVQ
Procedure, shortened: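 Read-out: beta-lactamase FRET fluorescence (LiveBLAzer B/G substrate, 2 h, room temperature) in GeneBLAzer FXR-UAS-bla HEK 293T cells. Compounds were co-dosed with 50 uM chenodeoxycholic acid (final) and incubated 16 h at 37 °C.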

## O=C(O)c1ccccc1O
[1]
  Potency: inactive
[2]
  Potency: inactive

## O=c1nc(O)n(Cl)c(=O)n1Cl
[1]
  Potency: inactive
[2]
  Potency: inactive
[3]
  Potency: inactive

## O=C(O)CCl
[4]
  Potency: inactive
[1]
  Potency: inactive
[2]
  Potency: inactive
[5]
  outcome: inactive
[6]
  Potency: inactive

## CCn1cc[n+](C)c1C
[4]
  Potency: inactive
[1]
  Potency: inactive
[2]
  Potency: inactive
[5]
  outcome: inactive
[6]
  Potency: inactive
[3]
  Potency: inactive

## CCCC[N+]1(C)CCCCC1
[1]
  Potency: inactive
[2]
  Potency: inactive
[5]
  outcome: inactive
[6]
  Potency: inactive

## CCC[N+]1(C)CCCCC1
[1]
  Potency: inactive
[2]
  Potency: inactive

## CC(=O)O
[1]
  Potency: inactive
[2]
  Potency: inactive

## CC[n+]1ccccc1
[1]
  Potency: inactive
[2]
  Potency: inactive

## CC[N+]1(C)CCCC1
[1]
  Potency: inactive
[2]
  Potency: inactive

## CCCCCCn1cc[n+](C)c1
[4]
  Potency: inactive
[1]
  Potency: inactive
[2]
  Potency: inactive
[3]
  Potency: inactive

## CCCC[n+]1cccc(C)c1
[1]
  Potency: inactive
[2]
  Potency: inactive
[3]
  Potency: inactive

## C=CCOC(Cn1ccnc1)c1ccc(Cl)cc1Cl (stereo unspecified)
[1]
  Potency: inactive
[2]
  Potency: inactive
[5]
  outcome: inactive
[6]
  Potency: inactive
[3]
  Potency: 54.9 µM (active) and inactive

## Nc1ccccc1
[1]
  Potency: inactive
[2]
  Potency: inactive
[5]
  outcome: inactive
[6]
  Potency: inactive
[3]
  Potency: inactive

## O=C(O)c1nc(Cl)ccc1Cl
[1]
  Potency: inactive
[2]
  Potency: inactive

## COc1ccccc1N
[4]
  Potency: inactive
[1]
  Potency: inactive
[2]
  Potency: inactive
[3]
  Potency: inactive

## O=c1[nH]c(=O)n(Cl)c(=O)n1Cl
[1]
  Potency: inactive
[2]
  Potency: inactive

## CC(=O)[O][Hg][c]1ccccc1
[7]
  Potency: 776 nM (active)
[1]
  Potency: 968 nM (active) and 871 nM (active) and 2.11 µM (active)
[2]
  Potency: 1.09 µM (active) and 1.1 µM (active) and 2.98 µM (active)
[5]
  outcome: inactive
[6]
  Potency: 863 nM (active) and 2.13 µM (active)

## Oc1cccc2cccnc12
[1]
  Potency: inactive and 949 nM (active)
[2]
  Potency: 776 nM [cytotoxic] (active) and inactive
[5]
  outcome: inactive
[6]
  Potency: inactive

## Nc1ccc(-c2ccc(N)cc2)cc1
[4]
  Potency: inactive
[1]
  Potency: inactive
[2]
  Potency: inactive
[5]
  outcome: inactive
[6]
  Potency: inactive
[3]
  Potency: inactive

## CN(C)[C@@H]1C(=O)C(C(N)=O)=C(O)[C@@]2(O)C(=O)C3=C(O)c4c(O)cccc4[C@@](C)(O)[C@H]3[C@H](O)[C@@H]12
[1]
  Potency: inactive
[2]
  Potency: inactive
[3]
  Potency: inactive
